Assay results published in PubChem BioAssay AID488922 (Johns Hopkins Ion Channel Center, 2010).
The campaign covered roughly 310,000 compounds. About 3,800 (1.2%) were called active.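 How the source made its calls: active means ratio B-score over 3 SD below the library mean, with starting fluorescence within 5 SD of its mean; inactive means the rest, inconclusive results apart.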 Shown is part of a subset that was picked to be rich in actives.

target: Potassium channel subfamily K member 9 (Homo sapiens) (UniProt Q9NPC2); assay: blockers of human TASK-3 (KCNK9) channel – HEK293 cells, thallium flux, primary screen (AID 488922); conditions: HEK293 KCNK9, FluxOR thallium flux fluorescence, at 10 µM; stronger effect = lower value;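 on B-score: negative B-score means less thallium flux so channel inhibition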
Sequence (Q9NPC2 whole entry, looked up): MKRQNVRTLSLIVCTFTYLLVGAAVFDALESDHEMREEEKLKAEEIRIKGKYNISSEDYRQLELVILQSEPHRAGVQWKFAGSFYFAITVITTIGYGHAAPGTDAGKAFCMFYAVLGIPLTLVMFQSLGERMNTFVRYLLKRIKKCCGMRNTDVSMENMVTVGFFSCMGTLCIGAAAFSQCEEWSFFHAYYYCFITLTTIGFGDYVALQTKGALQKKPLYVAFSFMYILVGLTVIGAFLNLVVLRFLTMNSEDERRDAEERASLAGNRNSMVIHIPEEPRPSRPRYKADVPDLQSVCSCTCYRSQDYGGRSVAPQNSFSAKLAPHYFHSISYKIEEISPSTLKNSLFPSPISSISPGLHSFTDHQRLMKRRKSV

**Q.** With `CC(C)(C)c1ccc(CN2C(=O)CN=C(c3ccccc3)c3ccccc32)cc1` as the compound, how does the B-score read?
**A.** The B-score was -12.7 (active).

**Q.** How did the B-score turn out when `O=C(O)CCn1cc(C=C2C(=O)NC(=S)NC2=O)c(-c2cccc(Br)c2)n1` was run?
**A.** Its B-score is “inactive”.

**Q.** For `Cc1ccc(-c2nc3ccccc3c(=O)n2-c2ccc(Br)cn2)cc1`, which B-score is on record?
**A.** Its B-score is “inactive”.

**Q.** `NC(=O)Nc1cccc(C(F)(F)F)c1` was tested. Which B-score did it give?
**A.** The B-score was “inactive”.

**Q.** Which B-score does the source give for `CC1=C2C(=O)C3C(CC=C4CC(OC5OC(O)C(O)C(O)C5CO)CCC43C)C2CCC12OC1CC(C)CNC1C2C` (stereo not given) here?
**A.** Its B-score is “inactive”.

**Q.** With `CCN(CC)C(=O)Oc1ccc(NC(=O)N2CCOCC2)cc1` as the compound, how does the B-score read?
**A.** The B-score was “inactive”.

**Q.** `O=C1CC(=O)N(Cc2ccccc2)C(=O)N1CCCCCCN1C(=O)CC(=O)N(Cc2ccccc2)C1=O` was tested. Which B-score did it give?
**A.** The B-score was “inactive”.

**Q.** How did the B-score turn out when `COC(=O)C1=C(c2cc3ccccc3s2)C[C@@H]2CC[C@H]1N2C(=O)NC(C)C` was run?
**A.** The B-score was “inactive”.

**Q.** How did the B-score turn out when `CCN1CCN(c2nc3c(c(=O)[nH]2)CCC3)CC1` was run?
**A.** The B-score was “inactive”.

**Q.** Which B-score does the source give for `COc1cc(Cn2c(N)c(C(=O)NCc3ccco3)c3nc4ccccc4nc32)cc(OC)c1OC` here?
**A.** Its B-score is “inactive”.

**Q.** How did the B-score turn out when `CCCCCCN=C(CC)c1c(O)n(CCCC)c(=O)[nH]c1=O` was run?
**A.** Its B-score is -12.7 (active).

**Q.** With `CN(C)CC1CCCCC1OC(=O)c1ccc(Cl)c(Cl)c1` (stereo not given) as the compound, how does the B-score read?
**A.** Its B-score is “inactive”.

**Q.** How did the B-score turn out when `CCCCCCCCCCCCn1ccc(=N)cc1` was run?
**A.** The B-score was -10.8 (active).

**Q.** How did the B-score turn out when `CCOP(=S)(OCC)C(O)CCCCCn1c(=O)c(F)cn(C2CCCO2)c1=O` (stereo not given) was run?
**A.** The B-score was “inactive”.

**Q.** Which B-score does the source give for `CCOP(=O)(OCC)C(NC(=O)c1ccc(OC)cc1)C(Cl)(Cl)Cl` (stereo not given) here?
**A.** Its B-score is “inactive”.

**Q.** How did the B-score turn out when `C=CCN1C(=O)NC(=O)/C(=C/c2ccc(OCC(=O)Nc3ccc(C)cc3)cc2)C1=O` was run?
**A.** The B-score was “inactive”.

**Q.** Which B-score does the source give for `CCOC(=O)c1c(C)c(C(=O)N2CCC3(CC2)OCCO3)c(C)n1CC` here?
**A.** The B-score was “inactive”.

**Q.** Which B-score does the source give for `CCC(=NCCCO)c1c(O)n(-c2ccc(OC)cc2)c(=O)[nH]c1=O` here?
**A.** Its B-score is “inactive”.

**Q.** `CCOC(=O)C1SC2(C(F)(F)C(F)F)CC1(O)c1c(c(OC)c3occc3c1OC)O2` (stereo not given) was tested. Which B-score did it give?
**A.** The B-score was -8.55 (active).

**Q.** Which B-score does the source give for `CCCCn1c(O)c(C(CC)=NCc2ccco2)c(=O)[nH]c1=O` here?
**A.** Its B-score is “inactive”.
